# Data as given in PubChem BioAssay (EPA / NIEHS).
# Where “and” joins values, the source holds several entries; their conditions need not be identical. Equal entries are not always repeated. Some compounds were tested as several samples or in several runs, with calls that do not always agree. Calls of active or inactive are those of the source. The calls were made as follows: active = hit-call score of the fitted dose curve at least 0.9, where 1 is the maximum; inactive = score below 0.9.
# Read-out: KRT18 (gene 3875)
# Assay: BSK_BE3C_Keratin818: BioMAP Diversity Plus: BE3C Assay for Keratin 818 Biomarker Activity (AID 2284282)
# Details: primary human bronchial epithelial cells
# Experimental: BSK_BE3C is a cell-based, multiplexed-readout assay that uses bronchial epithelial cell, a human lung primary cell, with measurements taken at 24 hours after chemical dosing in a 96-well plate.BSK_BE3C_Keratin818 is an assay component measured in the BSK_BE3C assay. It measures Keratin 8/18 antibody related to regulation of gene expression using ELISA technology.Data from the assay component BSK_BE3C_Keratin818 was analyzed at the endpoint, BSK_BE3C_Keratin818, in the positive analysis fitting direction relative to DMSO as the negative control and baseline of activity. Using a type of binding reporter, gain or loss-of-signal activity can be used to understand protein changes. To generalize the intended target to other relatable targets, this assay endpoint is annotated to the 'cell adhesion molecules' intended target family, where the subfamily is 'keratin'.
# The levels of cell surface (or secreted, indicated by the prefix "s") biomarker endpoints were measured by ELISA. Overt cytotoxicity to cells in confluent adherent cultures (all systems other than the BT system) was assessed by measuring total protein levels using sulforhodamine B (SRB) staining in parallel cultures at the time of biomarker measurements, indicated as SRB endpoints. For proliferation assays for adherent cell types, individual cell types are cultured at sub-confluence and relative cell numbers quantified by SRB staining at time points optimized for each system (48 h: 3C and CASM3C systems; 72 h: BT and HDF3CGF systems; 96 h: SAg system). SRB was performed by staining cells with 0.1% SRB after fixation with 10% TCA and reading wells at 560 nm.Viability and proliferation of PBMC (T cells) was quantified by Alamar Blue reduction for the SAg and BT systems. For PBMC viability (referred to as PBMC Cytotoxicity within the assay endpoint names), cells were plated (75,000/well in a 96-well plate) and then chemical samples added for 1 h before addition of activators, SEB and TSST-1 (20 ng/mL final concentration each). Cells were incubated for 90 h. Then, Alamar Blue (20 uL/well) (Invitrogen, Cat DAL1100) was added for 6 h, and the plates were read with a fluorescence microplate reader at 546/580 nm (excitation/emission). For PBMC proliferation, cells were plated and activated as above but incubated for only 16 h prior to addition of Alamar Blue. Plates were read after 6 h.
Compound,outcome,AC50
CCCCCCCCCCCC,inactive,5.09 µM (active)
O=C(O)C(F)(F)OC(F)(F)C(F)(F)OC(F)(F)C(F)(F)OC(F)(F)C(F)(F)C(F)(F)C(F)(F)F,–,3.28 µM (active) and 2.7 µM (active)
CN(CCO)S(=O)(=O)C(F)(F)C(F)(F)C(F)(F)C(F)(F)C(F)(F)C(F)(F)C(F)(F)C(F)(F)F,inactive,–
O=P(O)(O)CCC(F)(F)C(F)(F)C(F)(F)C(F)(F)C(F)(F)C(F)(F)C(F)(F)C(F)(F)F,inactive,–
Oc1c(Cl)cc(Cl)cc1Sc1cc(Cl)cc(Cl)c1O,–,9.64 µM (active) and 7.03 µM (active)
O=C(CC(=O)C(F)(F)C(F)(F)C(F)(F)F)c1cccs1,–,10.8 µM (active) and 14.7 µM (active)
CN(Cc1cnc2nc(N)nc(N)c2n1)c1ccc(C(=O)N[C@@H](CCC(=O)O)C(=O)O)cc1,inactive,–
Oc1ccc(Cc2ccccc2O)cc1,inactive,–
OCC(F)(F)C(F)(F)C(F)(F)C(F)(F)C(F)(F)C(F)(F)C(F)(F)C(F)(F)C(F)(F)C(F)(F)C(F)(F)F,inactive,–
O=C1NS(=O)(=O)c2ccccc21,inactive,–
O=C(O)CCC(F)(F)C(F)(F)C(F)(F)C(F)(F)C(F)(F)C(F)(F)F,inactive,–
O=P(O)(O)CCC(F)(F)C(F)(F)C(F)(F)C(F)(F)C(F)(F)C(F)(F)F,inactive,–
C=CC(=O)OCCC(F)(F)C(F)(F)C(F)(F)C(F)(F)C(F)(F)C(F)(F)C(F)(F)C(F)(F)F,inactive,–
O=S(=O)(O)C(F)(F)C(F)(F)C(F)(F)C(F)(F)C(F)(F)C(F)(F)C(F)(F)C(F)(F)C(F)(F)C(F)(F)F,–,21 µM (active) and 18 µM (active)
O=C(O)CCC(F)(F)C(F)(F)C(F)(F)C(F)(F)C(F)(F)F,inactive,–
